Several values for one entry are separate records, joined by “and”; a condition that tells them apart may be missing. Equal values may be shown once. Records with an inconclusive call do not appear. Where a call stands in place of a potency, no number is given. Activity calls are given as the source filed them. The call rests on the fitted dose curve; in most records, active means well fitted cell-killing curve with a large enough effect; inconclusive means small, poorly fitted or top-dose-only effect, or effect the other way; inactive means no such curve, though single readings can be large or run the other way.
Test: qHTS of pediatric cancer cell lines to identify multiple opportunities for drug repurposing: Confirmatory screen for Saos-2 cells (AID 1347127); further: nearly all actives have a fitted effect of over 60% in size
Settings: Saos-2 osteosarcoma cell viability; series mostly up to 45.9 µM
Excerpt: Drug repurposing or repositioning has been offered as a strategy for drug development in oncology programs. This approach has special potential for childhood cancers and other rare or orphan diseases, where the expected return on new drug development has been a disincentive to pharmaceuticals.
In this project we exploit the poly-pharmacology of drugs to discover new indications via phenotypic screening of a panel of 19 well-characterized cell lines derived from solid tumors seen in children and adolescents. The goal is to identify approved drugs with previously unrecognized anticancer properties that has the potential to reveal new mechanisms and biological processes involved in carcinogenesis or drug resistance. We employed a titration-based paradigm (quantitative high-throughput screening or qHTS), where all compounds were tested at multiple concentrations for their effect on cell viability. Concentration-response curves (CRCs) were derived directly from the primary screen, and both potency and efficacy values were used to identify compounds with robust bioactivity profiles. We screened the NIH Chemical Genomics Center (NCGC) Pharmaceutical Collection (NPC) and Mechanism Interrogation Plate (MIPE) small molecule collections of approved and investigational compounds against these cell lines; and measured metabolically active cells after 48 hours of compound treatment as a proxy for cell viability.
Assay Submitter: Nathalia J. Martinez, National Center for Advancing Translational Sciences, National Institutes of Health, Rockville, MD, USA; email: natalia.martinez@nih.gov
[1] Shen, M et al. Quantitative high-throughput phenotypic screening of pediatric cancer cell lines identifies multiple opportunities for drug repurposing. Oncotarget 2017 Dec 19;9(4):4758-4772. PMID 29435139.
The cells were obtained from University of North Carolina (UNC), Pediatric Preclinical Testing Program (PPT), and Coriell Institute (CI).
qHTS cell viability assay:
Cells were assayed in growth media at a density of 500-1,000 cells/well. Five microliters of cells were dispensed into 1,536-well, white, solid-bottom, TC-treated plates (Greiner Bio One) using a multidrop dispenser and incubated at 37 degrees C, 5% CO2, under a humidified atmosphere for 5 hours. Twenty-three nanoliters of compounds and controls (neutral control DMSO or positive control bortezomib at final concentration of 2.3 µM) were subsequently transferred by Kalypsys pintool. For primary screens, the MIPE collection was tested at 11-point dilutions (final concentrations range from 0.78 nM to 46 µM) and the NPC collection at 8-point dilutions (final concentrations range from 0.59 nM to 46 µM). Compounds tested in follow-up screens were assayed at 11-point dilutions. Cells were incubated for 48 hours, followed by addition of 3 µL of CellTiter-Glo (Promega). After a 15 min incubation at room temperature, samples were analyzed for luminescence intensity using a ViewLux High-throughput CCD imager equipped with clear filters.
For `NC(=O)c1cccnc1`, the Potency was “inactive”. With `CC(C(=O)O)c1ccc2c(c1)CC(=O)c1ccccc1S2` (stereo not given) the Potency was “inactive”. For `Cn1nnc2c(C(N)=O)ncn2c1=O`, the Potency was “inactive”. With `COC(=O)Nc1nc2ccc(Sc3ccccc3)cc2[nH]1` the Potency was 1.31 µM (active). For `COC(=O)Nc1nc2ccc(S(=O)c3ccccc3)cc2[nH]1` (stereo not given), the Potency was 1.47 µM (active). With `Cc1cccc(N(C)C(=S)Oc2ccc3ccccc3c2)c1` the Potency was “inactive”. For `Nc1nc(F)nc2c1ncn2[C@@H]1O[C@H](CO)[C@@H](O)[C@@H]1O`, the Potency was 928 nM (active) and 1.17 µM (active). In the case of `CNNCc1ccc(C(=O)NC(C)C)cc1`, the Potency was “inactive”. With `CCCCOc1ccc(CC(=O)NO)cc1` the Potency was “inactive”. With `CNS(=O)(=O)CCc1ccc2[nH]cc(C3CCN(C)CC3)c2c1` the Potency was “inactive”. With `Nc1nc(N)nc(-c2cc(Cl)ccc2Cl)n1` the Potency was “inactive”. With `Nc1nc(=S)c2[nH]cnc2[nH]1` the Potency was 7.37 µM (active) and 2.93 µM (active). In the case of `CC(C)(C#N)c1cc(Cn2cncn2)cc(C(C)(C)C#N)c1`, the Potency was “inactive”. For `CC(C)(C)C(=O)OCOP(=O)(COCCn1cnc2c(N)ncnc21)OCOC(=O)C(C)(C)C`, the Potency was 14.7 µM (active). For `CN1CCCC(n2nc(Cc3ccc(Cl)cc3)c3ccccc3c2=O)CC1` (stereo not given), the Potency was “inactive”. In the case of `CCOC(=O)[C@H](CCc1ccccc1)N[C@H]1CS[C@H](c2cccs2)CN(CC(=O)O)C1=O`, the Potency was “inactive”. In the case of `CN(C)c1ccc(C(=C2C=CC(=[N+](C)C)C=C2)c2ccc(N(C)C)cc2)cc1`, the Potency was 1.31 µM (active). With `C[C@@H]1C[C@H]2[C@@H]3CCC4=CC(=O)C=C[C@]4(C)[C@@]3(Cl)[C@@H](O)C[C@]2(C)[C@@]1(OC(=O)c1ccco1)C(=O)CCl` the Potency was 4.14 µM (active). For `COc1ccc(C(=O)CC(=O)c2ccc(C(C)(C)C)cc2)cc1`, the Potency was “inactive”. For `CC1CC2C3CCC4=CC(=O)C=C[C@]4(C)[C@@]3(F)[C@@H](O)C[C@]2(C)[C@@]1(O)C(=O)CO` (stereo not given in full), the Potency was “inactive”. In the case of `COc1cc([C@@H]2c3cc4c(cc3[C@H](O)[C@H]3COC(=O)[C@H]23)OCO4)cc(OC)c1OC`, the Potency was 0.0414 µM (active). With `CCC(=O)O[C@]1(C(=O)SCF)[C@H](C)C[C@H]2[C@@H]3C[C@H](F)C4=CC(=O)C=C[C@]4(C)[C@@]3(F)[C@@H](O)C[C@@]21C` the Potency was “inactive”. With `CC(C)C[C@H](NC(=O)[C@H](CCc1ccccc1)NC(=O)CN1CCOCC1)C(=O)N[C@@H](Cc1ccccc1)C(=O)N[C@@H](CC(C)C)C(=O)[C@@]1(C)CO1` the Potency was 0.117 µM (active). With `COc1cc2c(Nc3ccc(Br)cc3F)ncnc2cc1OCC1CCN(C)CC1` the Potency was “inactive”. For `Nc1nc(N)c2nc(CNc3ccc(C(=O)NC(CCC(=O)O)C(=O)O)cc3)cnc2n1` (stereo not given), the Potency was “inactive”. In the case of `CC(C)NCC(O)c1ccc(NS(C)(=O)=O)cc1` (stereo not given), the Potency was “inactive”. For `COc1cc(NCc2ccc3nc(N)nc(N)c3c2C)cc(OC)c1OC`, the Potency was 10.4 µM (active). With `CCc1c2c(nc3ccc(OC(=O)N4CCC(N5CCCCC5)CC4)cc13)-c1cc3c(c(=O)n1C2)COC(=O)[C@]3(O)CC` the Potency was 1.85 µM (active). In the case of `CNC(=O)c1cc(Oc2ccc(NC(=O)Nc3ccc(Cl)c(C(F)(F)F)c3)cc2)ccn1`, the Potency was “inactive”. For `S=P(N1CC1)(N1CC1)N1CC1`, the Potency was “inactive”. For `C[C@@H](CN1CC(=O)NC(=O)C1)N1CC(=O)NC(=O)C1`, the Potency was “inactive”. With `COc1nc(N)nc2c1ncn2[C@@H]1O[C@H](CO)[C@@H](O)[C@@H]1O` the Potency was “inactive”. For `CCC(=O)O[C@]1(C(=O)CCl)[C@@H](C)C[C@H]2[C@@H]3CCC4=CC(=O)C=C[C@]4(C)[C@@]3(F)[C@@H](O)C[C@@]21C`, the Potency was “inactive”. In the case of `CCOC(=O)c1ccc(C#Cc2ccc3c(c2)C(C)(C)CCS3)nc1`, the Potency was “inactive”. For `CNCC[C@H](Oc1cccc2ccccc12)c1cccs1`, the Potency was “inactive”.

Source: PubChem BioAssay (NCATS)
Potency means the concentration at half of the fitted maximal effect.
